Measured values published in PubChem BioAssay.

target: Carbonic anhydrase 2 (Homo sapiens) (UniProt P00918); assay: CAII small-molecule binders, profiling panel, biochemical, small-molecule microarray, Alexa647-labelled CAII (AID 1122); conditions: CAII-A647 binding fluorescence, higher = more signal

Compound	composite z-score
CON=C(C)CCN1CCCCc2nc(C)c(C)cc21	0.53
CCOC(=O)[C@H](Cc1ccccc1)NC(=O)CCC1CC(OC(=O)NCc2cccc3ccccc23)CC2(CCCC(COC(=O)NCC3CCCCC3)O2)O1 (stereo partly drawn)	0.0394
CO[C@H]1COC(=O)CCC[C@H](C)[C@@H](OC)COC(=O)CC=C[C@@H]1C	-0.298
C[C@H]1C=CCC(=O)OC[C@H](C)C(=O)N2CCC[C@H]2C(=O)OC1	-0.656
CC(=O)OC[C@H]1O[C@H](CCON=C(C)C)C=C[C@@H]1OC(C)=O	-0.177
CC(C)[C@@H](OCc1ccccc1)[C@H](C)C=NO[C@@H](C)c1cn([C@H](CO)Cc2ccccc2)nn1	-0.227
O=C1C2=CC[C@H]3C(=O)N(C4CCCCC4)C(=O)[C@H]3[C@H]2[C@H](O)[C@@H]2O[C@H]12	0.335
CC(C)(C)N1C(=O)[C@H]2[C@H]3[C@H](O)[C@H](O)CC(=NNC(=O)OCc4ccccc4)[C@H]3CC[C@H]2C1=O	0.158
CC(C)(C)N1C(=O)[C@H]2[C@H]3[C@H](O)[C@H](O)CC(=NNC(=O)OCc4ccccc4)[C@@H]3CC[C@H]2C1=O	0.0243
O=C1C2=CC[C@H]3C(=O)N(C[C@@H]4CCCO4)C(=O)[C@H]3[C@H]2[C@H](O)[C@@H]2O[C@H]12	-0.145
CO[C@@H]1C=CCC(=O)N[C@@H](C)C(=O)OC[C@@H](NS(=O)(=O)c2ccc(C)cc2)[C@H](C)C=CCC(=O)OC[C@H]1C	-0.662
C[C@@H]1CC[C@@H](C(=O)O)N[C@H]1c1cccc(N2CCOCC2)c1	0.295
CO[C@@H]1COC(=O)[C@@H]2CCCN2C(=O)[C@@H](C)COC(=O)CCC[C@H]1C	-0.126
